MEKK3 PB1 HTS: modulators of MEKK3-MEK5 PB1 binding, primary screen, biochemical, wildtype MEKK3, multiplex bead flow cytometry, Alexa488-MEK5 | binding response (% of control), % at 10 µM | AID 1529, 2009 | Mitogen-activated protein kinase kinase kinase 3 (Homo sapiens), Q99759 | bead-based flow cytometry, Alexa488-MEK5 binding to MEKK3; actives lie on both sides; 0 = blocked by unlabeled MEK5, 100 = vehicle | 1.4% of 290,000 active;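 active means binding response more than 3 SD above or below the average of its plate-row segment, actives on both sides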;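 further: Alexa488 bead fluorescence after subtracting the streptavidin-only scavenger bead signal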
TMEM16A inh: TMEM16A chloride channel inhibitors, primary screen, cell-based, HTS. Anoctamin-1 (Mus musculus), Q8BHY3. HEK293 TMEM16A/YFP iodide influx fluorescence, ionomycin. normalized B-score (activity score, 25-100; higher = stronger inhibition) at 10 µM. 1.2% of 310,000 active;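 active means ratio plate-corrected score three or more library SD toward inhibition, starting fluorescence score within five deviations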;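 further: score derived from kinetic fluorescence span divided by baseline fluorescence per well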
MEKK2mut PB1 HTS: MEK5 binding signal on mutant MEKK2 PB1, primary screen, biochemical, multiplex bead flow cytometry, Alexa488-MEK5. Alexa488-MEK5 binding to MEKK2 mutant. percent response, % at 10 µM. 0.35% of 290,000 active; in the data active means percent response above about 24%, passing the limit was not always enough
NTR1 agonist: agonists of human NTR1, primary screen, imaging, U2OS cells, beta-arrestin-GFP, high content; 0.17% of 330,000 active; NTR1-U2OS beta-arrestin-GFP spot imaging, agonist mode; activation, % at 20 µM; AID 493036, 2011;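 active means activation at or above 40% of the spot to cytoplasm intensity ratio, with at least 20 cells analyzed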;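 further: 0% = DMSO without peptide and 100% = 100 nM NTR1 peptide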
Target sequence (P30989 whole entry, looked up): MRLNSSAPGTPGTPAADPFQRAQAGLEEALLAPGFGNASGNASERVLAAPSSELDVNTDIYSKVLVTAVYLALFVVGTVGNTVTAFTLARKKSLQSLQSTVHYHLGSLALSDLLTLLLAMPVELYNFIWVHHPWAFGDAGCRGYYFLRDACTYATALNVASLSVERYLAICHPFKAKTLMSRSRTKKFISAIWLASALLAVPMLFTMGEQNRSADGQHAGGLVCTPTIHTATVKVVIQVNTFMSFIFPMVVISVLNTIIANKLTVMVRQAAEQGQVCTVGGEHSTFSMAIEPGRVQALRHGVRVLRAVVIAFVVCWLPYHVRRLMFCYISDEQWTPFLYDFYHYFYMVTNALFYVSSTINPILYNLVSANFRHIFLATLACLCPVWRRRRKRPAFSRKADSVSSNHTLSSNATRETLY
MEKK2 WT-MEK5: modulators of MEK5 binding to wildtype MEKK2, primary screen, biochemical, multiplex bead flow cytometry, Alexa488-MEK5. binding response (% of control), % at 10 µM. 1.1% of 290,000 active. Alexa488-MEK5 binding to MEKK2 WT; actives lie on both sides. AID 1531, 2009. Mitogen-activated protein kinase kinase kinase 2 (Homo sapiens), Q9Y2U5; in the data active means binding response below about 67% or above about 130%
TMEM16A act: TMEM16A chloride channel activators or potentiators, primary screen, cell-based, HTS; Anoctamin-1 (Mus musculus), Q8BHY3; HEK293 TMEM16A/YFP-H148Q/I152L, iodide quench fluorescence; active compounds read low; B-score at 10 µM; 0.3% of 340,000 active; AID 623877, 2012;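 active means fluorescence-ratio B-score plate-corrected deviation score at least 3 library SD below zero, with starting fluorescence score within 5 deviations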;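 further: channel opened by trigger with iodide after compound preincubation; score built on the fluorescence ratio of max minus min over baseline; more negative score means more quench and so TMEM16A activation or potentiation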
MEKK2wt confirm: modulators of MEK5 binding to wildtype MEKK2, confirmation, biochemical, single concentration, multiplex bead flow cytometry; shares compounds with MEKK3 PB1 HTS; Alexa488-MEK5 binding to MEKK2 WT; actives lie on both sides; binding response (% of control), % at 10 µM; 2.4% of 5,900 active; in the data active means binding response below about 16% or above about 210%; inactive means in between
MEKK2mut-MEK5: mutant MEKK2 PB1-MEK5 binding signal retest – biochemical, single concentration, multiplex bead flow cytometry, confirmation; shares compounds with MEKK3 PB1 HTS; Alexa488-MEK5 binding to MEKK2 mutant; percent response, % at 10 µM; 2% of 5,900 active; AID 1893, 2009; in the data active means percent response mostly above about 71%, no sharp cut-off; inactive means mostly below about 38%;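 further: higher means compound restores mutant binding toward wildtype level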
MEKK3-MEK5 inh: MEKK3 wild-type PB1 binding to MEK5, inhibitors, confirmation, biochemical, bead multiplex flow cytometry, single concentration, wildtype; shares compounds with MEKK3 PB1 HTS; Alexa488-MEK5 binding to MEKK3; active compounds read low; binding response (% of control), % at 10 µM; 1.8% of 5,900 active;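 active means binding response below 72% of control, or above a set upper limit, though filed actives all read lower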;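 further: 100% = DMSO only wells and 0% = binding blocked by excess unlabeled MEK5; lower values mean stronger disruption of MEK5 binding to MEKK3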
NTR1 ag conf: NTR1 agonists, single-dose retest, confirmation, imaging, U2OS cells, beta-arrestin-GFP, single concentration | shares compounds with NTR1 agonist | NTR1-U2OS beta-arrestin-GFP translocation imaging | activation, % at 20 µM | 38% of 480 active | AID 504550, 2011;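 active means mean activation at 20 µM of at least 40%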;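 further: 0% = DMSO without peptide and 100% = 100 nM NTR1 peptide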
TMEM16A reconf: TMEM16A chloride channel inhibitors, confirmation, cell-based, re-confirmation. inhibition, % at 10 µM. HEK293 TMEM16A/YFP-H148Q, iodide quench fluorescence; ionomycin added to raise cell calcium. 39% of 2,300 active. shares compounds with TMEM16A inh;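 active means mean duplicate percent inhibition, scaled so buffer wells are 0 and the reference blocker 100, over three buffer SD above buffer mean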
HEK293 Ca mobil: calcium mobilization in TMEM16A/YFP HEK293 cells, confirmation, counter-screen for TMEM16A inhibitor project; Fluo4 calcium mobilization; shares compounds with TMEM16A inh; calcium response (% of ionomycin), % at 10 µM; 2% of 2,300 active;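 active means duplicate-averaged calcium signal over 20% of the ionomycin maximum, relative to buffer baseline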;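 further: each well's signal is peak minus trough fluorescence divided by its pre-addition baseline; 0% = buffer wells and 100% = ionomycin wells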
Parental YFP cnt: iodide YFP quench changes in parental YFP-HEK293, counter-screen for TMEM16A inhibitor project, cell-based; 2,300 tested, under 10 active; AID 652233, 2013; YFP ratio F(max-min)/F0 at 10 µM; ionomycin; shares compounds with TMEM16A inh;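 active means yellow fluorescent protein signal ratio exceeding the buffer control mean by over 5 SD of those controls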;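 further: ratio is mean of duplicate wells from kinetic YFP trace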
ClC-1 rat inh: ClC-1 chloride channel inhibition, selectivity assay for TMEM16A inhibitor project, cell-based, voltage-dependent ClC-1; shares compounds with TMEM16A inh; CHO ClC-1-YFP, iodide influx fluorescence quench; iodide control reads 0, buffer control 100; ratio percent, % at 10 µM; 2,300 tested, under 10 active; AID 652236, 2013;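 active means duplicate-mean ratio percent above the mean of iodide-only control wells, which defines zero, plus 5 of their SD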;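 further: higher percent means stronger block of ClC-1 iodide influx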
* marks the source's active call; other numbers are inactive results; [ ] = remark or other dose. This is a sample that favours compounds with a hit; in the whole collection about 3.4% have one here.

For Cc1cccc(Cl)c1OCCCCn1ccnc1 the results were MEKK3 PB1 HTS 96.0, TMEM16A inh inactive, MEKK2mut PB1 HTS 0.0, NTR1 agonist 0.5, MEKK2 WT-MEK5 98.0 and TMEM16A act inactive.
CCN1CCN(C(=O)C2CCC(=O)N(CCCN3CCCC3=O)C2)CC1 (stereo unspecified) was read as MEKK3 PB1 HTS 101.0, TMEM16A inh inactive, MEKK2mut PB1 HTS 2.0, NTR1 agonist -0.3, MEKK2 WT-MEK5 101.0 and TMEM16A act inactive.
O=S(=O)(CCc1ccccc1)CS(=O)(=O)CCc1ccccc1 was read as TMEM16A act inactive.
COc1cc(/C=C2\C(=O)ON=C2c2ccc(Cl)cc2)ccc1O was read as TMEM16A inh inactive, NTR1 agonist 48.6*, TMEM16A act -5.92* and NTR1 ag conf 80.8*.
Screening CC1CCN(C(=O)Cn2cnc3c(cnn3C(C)(C)C)c2=O)CC1 returned MEKK3 PB1 HTS 119.0, TMEM16A inh inactive, MEKK2mut PB1 HTS 2.0, NTR1 agonist 0.8, MEKK2 WT-MEK5 114.0 and TMEM16A act inactive.
Cc1csc2c(N3CCN(C(=O)c4ccc(C(C)(C)C)cc4)CC3)ncnc12 was read as MEKK3 PB1 HTS 131.0*, TMEM16A inh 100*, MEKK2mut PB1 HTS 22.0, NTR1 agonist 4.6, MEKK2 WT-MEK5 124.0, TMEM16A act inactive, MEKK2wt confirm 109.0, MEKK2mut-MEK5 1.0, MEKK3-MEK5 inh 104.0, TMEM16A reconf 36.5%*, HEK293 Ca mobil inactive, Parental YFP cnt -1.11 and ClC-1 rat inh -28.0.
Screening Cc1ccccc1OCCC(=O)OCC(=O)NC(=O)c1ccccc1 returned TMEM16A inh inactive, NTR1 agonist -1.3 and TMEM16A act inactive.
`O=C(NNC1=C(C(=O)C(F)(F)F)CCC1)c1ccc(Br)cc1` gave MEKK3 PB1 HTS 125.0*, TMEM16A inh 100*, MEKK2mut PB1 HTS 25.0*, NTR1 agonist 0.8, MEKK2 WT-MEK5 124.0, TMEM16A act inactive, MEKK2wt confirm 101.0, MEKK2mut-MEK5 2.0, MEKK3-MEK5 inh 101.0, TMEM16A reconf 16.0%*, HEK293 Ca mobil inactive, Parental YFP cnt -0.982 and ClC-1 rat inh -9.0.
`COCCn1c(SCC(=O)N(C)c2c(N)n(Cc3ccccc3)c(=O)[nH]c2=O)nnc1-c1cccc(C)c1` gave TMEM16A inh inactive, NTR1 agonist 0.1 and TMEM16A act inactive.
Screening O=C(CN1CCC(C(=O)c2ccc(F)cc2)CC1)Nc1ccc(F)cc1 returned MEKK3 PB1 HTS 46.0*[inhibitor], TMEM16A inh 100*, MEKK2mut PB1 HTS 2.0, NTR1 agonist -0.8, MEKK2 WT-MEK5 66.0, TMEM16A act inactive, MEKK2wt confirm 99.0, MEKK2mut-MEK5 -4.0, MEKK3-MEK5 inh 101.0, TMEM16A reconf inactive, HEK293 Ca mobil inactive, Parental YFP cnt -1.02 and ClC-1 rat inh -7.5.
Screening Cc1c(/C=N/NC(=O)c2ccccc2O)c2ccccn2c1C(=O)c1ccc(F)cc1 returned MEKK3 PB1 HTS 142.0*, TMEM16A inh 100*, MEKK2mut PB1 HTS 1.0, NTR1 agonist 114.3*, MEKK2 WT-MEK5 108.0, TMEM16A act inactive, MEKK2wt confirm 89.0, MEKK2mut-MEK5 -11.0, MEKK3-MEK5 inh 98.0, NTR1 ag conf 17.3, TMEM16A reconf 33.5%*, HEK293 Ca mobil inactive, Parental YFP cnt -0.92 and ClC-1 rat inh -14.5.
For Cc1ccc(-c2nc3cccnc3o2)cc1NC(=O)COc1ccc(C(C)(C)C)cc1 the results were MEKK3 PB1 HTS 103.0, TMEM16A inh 25*, MEKK2mut PB1 HTS 0.0, NTR1 agonist 61.6*, MEKK2 WT-MEK5 99.0, TMEM16A act inactive, NTR1 ag conf 22.3, TMEM16A reconf inactive, HEK293 Ca mobil 21.0%*, Parental YFP cnt -1.03 and ClC-1 rat inh -18.0.
For O=C(NCCc1ccc(Cl)cc1)C12CC3CC(CC(O)(C3)C1)C2 the results were MEKK3 PB1 HTS 98.0, TMEM16A inh inactive, MEKK2mut PB1 HTS 5.0, NTR1 agonist 0.8, MEKK2 WT-MEK5 104.0 and TMEM16A act inactive.

Source: PubChem (several laboratories)
